In PubChem BioAssay (NCATS):
Results filed as inconclusive are left out. Calls of active or inactive are those of the source. The call rests on the fitted dose curve; in most records, active means well fitted curve in the direction sought with a large enough effect; inconclusive means small, poorly fitted or top-dose-only effect, or another doubt; inactive means no such curve, though single readings can be large; an effect the other way counts as inactive or inconclusive. Peptide text beside a SMILES is read from it.

Experiments:
[1] = S16 Schwann cell viability assay (CellTiter-Glo assay) (AID 624031);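 further: cellular ATP luminescence as a viability measure; nearly all actives have a fitted effect of over 70% in size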
Method in brief: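 This viability control uses native rat S16 Schwann cells grown in DMEM plus 10% FBS. After a 24 h compound treatment at 37 °C, CellTiter-Glo luminescence reports ATP content, scaled against DMSO-treated and cell-free wells.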

AA1029 = assay: qHTS profiling for inhibitors of Plasmodium falciparum proliferation (AID 504749); further: nearly all actives have a fitted effect of over 60% in size; conditions: P. falciparum in erythrocytes, SYBR Green DNA, 72 h; series mostly up to 12.8 µM
Method in brief: (§1)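 Parasite proliferation within erythrocytes, 72 h exposure. Endpoint: SYBR Green I fluorescence after overnight lysis at room temperature. Controls: 0.29 uM artemisinin, DMSO.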

ATS189 = assay: as above; conditions: P. falciparum in erythrocytes, SYBR Green DNA, 72 h; series mostly up to 12.8 µM
Method in brief: as §1

CP191 = assay: as above; conditions: P. falciparum in erythrocytes, SYBR Green DNA, 72 h; series mostly up to 12.8 µM
Method in brief: as §1

CP192 = assay: as above; conditions: P. falciparum in erythrocytes, SYBR Green DNA, 72 h; series mostly up to 12.8 µM
Method in brief: as §1

CP215 = assay: as above; conditions: P. falciparum in erythrocytes, SYBR Green DNA, 72 h; series mostly up to 12.8 µM
Method in brief: as §1

CP217 = assay: as above; conditions: P. falciparum in erythrocytes, SYBR Green DNA, 72 h; series mostly up to 12.8 µM
Method in brief: as §1

CP247 = assay: as above; conditions: P. falciparum in erythrocytes, SYBR Green DNA, 72 h; series mostly up to 12.8 µM
Method in brief: as §1

CP250 = assay: as above; conditions: P. falciparum in erythrocytes, SYBR Green DNA, 72 h; series mostly up to 12.8 µM
Method in brief: as §1

CP260 = assay: as above; conditions: P. falciparum in erythrocytes, SYBR Green DNA, 72 h; series mostly up to 12.8 µM
Method in brief: as §1

CP265 = assay: as above; conditions: P. falciparum in erythrocytes, SYBR Green DNA, 72 h; series mostly up to 12.8 µM
Method in brief: as §1

CP335 = assay: as above; conditions: P. falciparum in erythrocytes, SYBR Green DNA, 72 h; series mostly up to 12.8 µM
Method in brief: as §1

DFO2036 = assay: as above; conditions: P. falciparum in erythrocytes, SYBR Green DNA, 72 h; series mostly up to 12.8 µM
Method in brief: as §1

P93_24 = assay: as above; conditions: P. falciparum in erythrocytes, SYBR Green DNA, 72 h; series mostly up to 12.8 µM
Method in brief: as §1

P94_40 = assay: as above; conditions: P. falciparum in erythrocytes, SYBR Green DNA, 72 h; series mostly up to 12.8 µM
Method in brief: as §1

TAB113 = assay: as above; conditions: P. falciparum in erythrocytes, SYBR Green DNA, 72 h; series mostly up to 12.8 µM
Method in brief: as §1

DIV17 = assay: as above; conditions: P. falciparum in erythrocytes, SYBR Green DNA, 72 h; series mostly up to 12.8 µM
Method in brief: as §1

Dd2 = assay: as above; conditions: P. falciparum in erythrocytes, SYBR Green DNA, 72 h; series mostly up to 12.8 µM
Method in brief: as §1

ICS = assay: as above; conditions: P. falciparum in erythrocytes, SYBR Green DNA, 72 h; series mostly up to 12.8 µM
Method in brief: as §1

W2 = assay: as above; conditions: P. falciparum in erythrocytes, SYBR Green DNA, 72 h; series mostly up to 12.8 µM
Method in brief: as §1

Measured: Potency

CC[C@@]12CCCN3CCc4c(n(c5ccccc45)[C@](O)(C(=O)OC)C1)C32 (stereo not given in full)
not listed: DIV17 | Dd2 | ICS | W2
inactive: all other assays above

CC1(C)OC2CO[C@]3(COS(N)(=O)=O)OC(C)(C)OC3C2O1 (stereo not given in full)
inactive: all assays above

CC(=O)N[C@H](CC(C)C)C(=O)O
not listed: [1] | CP260
inactive: all other assays above

NCC1CCC(N)C(O[C@@H]2C(O)[C@H](O[C@H]3OC(CO)C(O)C(N)C3O)[C@@H](N)C[C@H]2N)O1 (stereo not given in full)
not listed: W2
inactive: all other assays above

CC(C)=CCC[C@](C)(O)C1CC=C(C)CC1 (stereo not given in full)
inactive: all assays above

CCCC(=O)O[C@]1(C(=O)CO)CCC2[C@@H]3CCC4=CC(=O)CC[C@]4(C)C3C(O)C[C@]21C (stereo not given in full)
inactive: all assays above

CC1CCC(C(C)C)C(=O)C1 (stereo not given)
inactive: all assays above

COC(=O)C(Cc1ccccc1)NC(=O)C(N)CC(=O)O (stereo not drawn) (H-Asp-Phe-OMe; configuration not given here)
inactive: all assays above

C[C@]12C=CC(=O)C=C1CCC1C2C(O)C[C@]2(C)C1CC[C@]2(O)C(=O)CO (stereo not given in full)
inactive: all assays above

COC(=O)N/N=C/C1=C[N+](=O)c2ccccc2[N+]1=O
not listed: W2
inactive: all other assays above

CC(=O)OC1CCC2C3CCc4cc(O)ccc4C3CCC12C (stereo not given)
not listed: ICS | W2
inactive: all other assays above
